ER stress surv: ER stress cell death inhibition. relative survival (cellular ATP), % at 15 µg/mL (by protocol). CSM14.1 thapsigargin ER stress survival, ATP luminescence. hit rate 0.33% among 48,000. AID 1010;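 active = survival measured by cellular ATP above 50% at 15 µg/ml in the first screen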;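 note: cell death triggered by about 15 µM thapsigargin; ATP read 24 h after thapsigargin was added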
A number is an active result; n = inactive. Many of the other results were omitted from the sample, so hits are more common in it than they were.

SMILES	ER stress surv
O=C(O)C1CCCCC1C(=O)NCCC(c1ccccc1)c1ccccc1 (configuration not stated)	n
CCc1ccccc1N1C(=O)C2C(c3ccccc3Cl)OC3(C(=O)c4ccccc4C3=O)C2C1=O (configuration not stated)	n
COc1ccc(C2CC(=O)C3=C(C2)Nc2ccccc2NC3c2ccc(OC)c(Br)c2)cc1 (configuration not stated)	96
COc1ccc(C2Nc3ccccc3C(=O)N2c2ccccc2)cc1COc1ccc(NC(C)=O)cc1 (configuration not stated)	87.0
Cc1ccc(NC(=O)C2CC(=O)N=C(N)S2)cc1Cl (configuration not stated)	n
COc1ccccc1CNC(=O)c1ccc(C)cc1	n
COc1ccc(N2C(=O)/C(=C/c3ccc(-c4ccc(C(=O)O)cc4)o3)C(=O)NC2=S)cc1	n
CCc1cc2c(=O)c(-c3nc4ccccc4n3C)coc2c(CN2CCN(C)CC2)c1O	n
CCOc1ccc(S(=O)(=O)N(CC(=O)Nc2ccccc2OCC)c2ccc(C)cc2)cc1	66
Cc1cc(C)n(C(=O)c2cccc(Br)c2)n1	n
CCOc1cc(C2Nc3ccccc3NC3=C2C(=O)CC(c2ccccc2)C3)cc(Br)c1O (configuration not stated)	n
O=C1CC(c2ccccc2)CC2=C1C(c1c(F)cccc1Cl)Nc1ccccc1N2 (configuration not stated)	105.4
Cc1cccc(NC(=O)CN(c2ccc(Br)cc2)S(C)(=O)=O)c1	n
CCOC(=O)C1=C(O)/C(=C/c2cccc([N+](=O)[O-])c2)SC1=Nc1cccc2ccccc12	n
NC(=O)c1ccccc1N=Cc1cccc([N+](=O)[O-])c1	n
Cc1cc(Cl)cc(C)c1OCCCCCCn1ccnc1	55
O=C1CC(c2ccccc2)CC2=C1C(c1cccc(Cl)c1Cl)Nc1ccccc1N2 (configuration not stated)	n
O=C(COC(=O)C1CC(=O)N(c2ccc(Cl)cc2)C1)c1ccccc1 (configuration not stated)	n
COc1ccccc1C(=O)N1CCN(Cc2ccccc2[N+](=O)[O-])CC1	n
COc1ccc(C2Nc3ccccc3C(=O)N2c2ccccc2)cc1CN1C(=O)c2ccccc2C1=O (configuration not stated)	n
COc1ccc(NC(=O)c2c(NC(=O)c3ccc([N+](=O)[O-])cc3)sc3c2CCCC3)cc1	n
Cc1cc(OCCCCCn2ccnc2)cc(C)c1Cl	n
COC(=O)C1=C(C)NC(C)=C(C(=O)OC)C1c1cccc(Oc2ccccc2)c1	n
COc1ccc(OC)c(CN2CCN(C(=O)c3ccc(-c4ccccc4)cc3)CC2)c1	104.1
O=C1CC(c2ccccc2)CC2=C1C(c1ccc(Br)cc1)Nc1ccccc1N2 (configuration not stated)	n
SMILES	ER stress surv
c1ccc(Oc2cccc(CN3CCN(Cc4ccccn4)CC3)c2)cc1	n
O=C1S/C(=C\c2ccc(-c3ccc([N+](=O)[O-])cc3)o2)C(=O)N1c1ccccc1	n
COC(=O)CN1C(=O)C(=C(C#N)C#N)c2ccccc21	n
COc1ccccc1CNC(=O)c1ccc(OC)c(OC)c1	n
COC(=O)/C(=C\C=C\N(C)c1ccccc1)C(C)=O	n
COc1ccc(C2CC(=O)C3=C(C2)Nc2ccccc2NC3c2cccc(Oc3ccccc3)c2)cc1OC (configuration not stated)	85
O=[N+]([O-])c1cccc(/C=N\N2CCN(C(c3ccccc3)c3ccccc3)CC2)c1	52
O=C(Nc1cccc(NC(=O)c2cccc3ccccc23)c1)c1ccc(Cl)cc1Cl	n
CC1=CC(C)(C)Nc2ccc(OC(=O)COc3ccc4ccccc4c3)cc21	n
CCCCOC(=O)C1=C(C)NC2=C(C(=O)CC(c3ccccc3)C2)C1c1ccco1 (configuration not stated)	68.1
O=C1CC(c2ccccc2)CC2=C1C(c1cc(Br)ccc1F)Nc1ccccc1N2 (configuration not stated)	79.7
COc1ccccc1N(CC(=O)Nc1ccccc1Br)S(=O)(=O)c1ccccc1	n
COc1cccc(OC)c1C(=O)Nc1cc(Cl)cc(Cl)c1	n
COc1cc(/C=C2\C(=O)NC(=O)N(c3ccc(F)cc3)C2=O)ccc1O	n
O=C1OC(Oc2ccccc2)(c2ccccc2)c2ccccc21 (configuration not stated)	n
Cc1ccc(C#N)c(SCC(=O)O)n1	n
CC(=O)OC1(C[N+](=O)[O-])C2CC3CC(C2)CC1C3 (configuration not stated)	n
O=C(NCc1ccncc1)C(=O)Nc1nccs1	n
Cc1sc2nc(-c3ccc([N+](=O)[O-])cc3)[nH]c(=O)c2c1C	n
CCN(CC)c1ccc(Nc2nc(-c3sc(N)nc3C)cs2)cc1	72.2
O=C(c1ccc(F)cc1)N1CCN(Cc2cccc(Oc3ccccc3)c2)CC1	n
Cc1cc(C)c(OCCCCn2ccnc2)c(C)c1	n
COC(=O)c1c(NC(=O)/C=C/c2ccccc2)sc2c1C(C(=O)OC)CC2 (configuration not stated)	n
COc1ccccc1NS(=O)(=O)c1ccc(C)cc1C	n
COc1ccc(NC(=O)c2c(C)c(-c3ccc(C)cc3)nc3ccccc23)c(OC)c1	68
SMILES	ER stress surv
O=C(C(c1ccccc1)c1ccccc1)N1CCN(Cc2ccccc2[N+](=O)[O-])CC1	91.5
COc1cc(/C=N\NC(=O)c2cccc3ccccc23)ccc1O	n
CCc1cc(OCCOCCN(C)CCO)ccc1Cl	n
O=[N+]([O-])c1cc2c(cc1C=Nc1cc(Cl)cc(Cl)c1)OCO2	n
COc1ccc(CCC(=O)NCc2ccc(Cl)c(Cl)c2)cc1	n
COc1ccccc1CNC(=O)c1ccc(F)cc1	100.5
Cc1ccc(C(=O)Nc2ncccn2)o1	n
O=C(Nc1ncccn1)c1ccc([N+](=O)[O-])o1	65.0
CC1(C)C(=O)N(Cc2ccccc2)c2ccccc2N1C(=O)c1ccc(Cl)cc1	n
CCOc1ccccc1N1CCN(C(=O)c2cc(OC)c(OC)c(OC)c2)CC1	n
O=C(O)c1ccccc1-c1ccc(/C=N/n2cnnc2)o1	n
COc1ccc(C(=O)N2c3ccccc3N(Cc3ccccc3)C(=O)C2(C)C)cc1	110
COc1cccc(C2Nc3cc(C)c(C)cc3NC3=C2C(=O)CC(C)(C)C3)c1OC (configuration not stated)	n
CC1C(=O)N(c2ccc(Cl)c(Cl)c2)C(=N)N1c1nc(N(C)C)nc(N(C)C)n1 (configuration not stated)	n
Cc1ccc(C2(C)N(O)C(C)C(c3ccccc3)=[N+]2[O-])cc1 (configuration not stated)	n
Cc1cc(C)cc(CSCC(=O)Nc2ccc(C(C)C)cc2)c1	n
CC1(C(=O)Nc2cccc3ccccc23)CCCCC1	n
Cc1cc(OCC(=O)Nc2ccccc2F)ccc1Cl	n
CN1C(=O)NC(=O)/C(=C/c2ccc(-c3ccc(Cl)cc3Cl)o2)C1=O	n
COc1cccc(CN2CCN(C(=O)C(c3ccccc3)c3ccccc3)CC2)c1OC	n
O=C(Nc1ccc(Cl)c(Cl)c1)c1ccc([N+](=O)[O-])o1	n
Cc1oc2cc(OCc3ccc([N+](=O)[O-])cc3)ccc2c(=O)c1-c1nc2ccccc2n1C	n
COc1ccc(OC)c(CN2CCN(C(=O)c3ccc(OC)c(OC)c3)CC2)c1	n
CCOc1ccc(NC(=O)c2c(NC(=O)c3ccc([N+](=O)[O-])cc3)sc3c2CCC3)cc1	n
CCOC(=O)/C(C(C)=O)=C(\C=C\N(C)C)N(C)C	n
COc1cccc(OC)c1C(=O)Nc1sc(C)c(C)c1C(N)=O	n

Compound activity deposited in PubChem by Sanford-Burnham Center for Chemical Genomics.
